Experimental data reported in paper PMC11006913.
Residue numbers refer to the chain shown, from its start.

Tests used:
Assay in all cases: PBM; 200 nM protein, PBS
Settings in all cases: dsDNA, one strand shown
NKX2-5 [1] = molecular target: NKX2-5 (Homo sapiens, UniProt P52952 125-210, R139K)
NKX2-4 [2] = molecular target: T1, NKX2-4 (Homo sapiens, UniProt Q9H2Z4 175-261, P217L)
T1 sequence: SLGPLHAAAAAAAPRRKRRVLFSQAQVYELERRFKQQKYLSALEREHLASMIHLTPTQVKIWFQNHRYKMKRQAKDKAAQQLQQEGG

NKX2-4 [3] = molecular target: T2, NKX2-4 (Homo sapiens, UniProt Q9H2Z4 175-261, T231S)
T2 sequence: T1 sequence with L43P, T57S

NKX2-4 [4] = molecular target: T3, NKX2-4 (Homo sapiens, UniProt Q9H2Z4 175-261)
T3 sequence: T1 sequence with L43P

NKX2-6 [5] = molecular target: T4, NKX2-6 (Homo sapiens, UniProt A6NCS4 118-204, R150C)
T4 sequence: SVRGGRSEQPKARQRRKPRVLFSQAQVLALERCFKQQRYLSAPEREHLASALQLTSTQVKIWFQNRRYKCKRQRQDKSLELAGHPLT

NKX2-6 [6] = molecular target: T5, NKX2-6 (Homo sapiens, UniProt A6NCS4 118-204)
T5 sequence: T4 sequence with C33R

NKX2-4 [7] = molecular target: T6, NKX2-4 (Homo sapiens, UniProt Q9H2Z4 175-261, R246Q)
T6 sequence: T1 sequence with L43P, R72Q

NKX2-6 [8] = molecular target: T7, NKX2-6 (Homo sapiens, UniProt A6NCS4 118-204, F151L)
T7 sequence: T4 sequence with C33R, F34L

NKX3-2 [9] = molecular target: NKX3-2 (Homo sapiens, UniProt P78367 192-278, P234S)
NKX2-5 [10] = molecular target: NKX2-5 (Homo sapiens, UniProt P52952 125-210)
NKX3-2 [11] = molecular target: NKX3-2 (Homo sapiens, UniProt P78367 192-278)
VENTX [12] = molecular target: T8, VENTX (Homo sapiens, UniProt O95231 78-163, R121Q)
T8 sequence: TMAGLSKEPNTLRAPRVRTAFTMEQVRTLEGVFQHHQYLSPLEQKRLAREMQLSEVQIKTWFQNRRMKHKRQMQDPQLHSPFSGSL

VENTX [13] = molecular target: T9, VENTX (Homo sapiens, UniProt O95231 78-163)
T9 sequence: T8 sequence with Q44R

VENTX [14] = molecular target: T10, VENTX (Homo sapiens, UniProt O95231 78-163, Y115F)
T10 sequence: T8 sequence with Y38F, Q44R

NKX2-5 (Homo sapiens, UniProt P52952 125-210), sequence (P52952 125-210): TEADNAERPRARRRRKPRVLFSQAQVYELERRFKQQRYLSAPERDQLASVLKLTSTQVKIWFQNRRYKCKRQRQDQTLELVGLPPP
NKX3-2 (Homo sapiens, UniProt P78367 192-278, P234S), sequence (P78367 192-278 P234S): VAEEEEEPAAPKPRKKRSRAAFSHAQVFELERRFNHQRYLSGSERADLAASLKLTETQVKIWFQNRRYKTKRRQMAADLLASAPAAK
NKX3-2 (Homo sapiens, UniProt P78367 192-278), sequence (P78367 192-278): as the sequence (P78367 192-278 P234S) above, with S43P counted along it
NKX2-5 (Homo sapiens, UniProt P52952 125-210, R139K), sequence (P52952 125-210 R139K): as the sequence (P52952 125-210) above, with R15K counted along it

Sequence | binding signal (NKX2-5 [1]) | binding signal (NKX2-4 [2]) | binding signal (NKX2-4 [3]) | binding signal (NKX2-4 [4]) | binding signal (NKX2-6 [5]) | binding signal (NKX2-6 [6]) | binding signal (NKX2-4 [7]) | binding signal (NKX2-6 [8]) | binding signal (NKX3-2 [9]) | binding signal (NKX2-5 [10]) | binding signal (NKX3-2 [11]) | binding signal (VENTX [12]) | binding signal (VENTX [13]) | binding signal (VENTX [14])
AAGTACCC | 12.4 upbm affinity estimate (log intensity, higher = more binding, comparable within an allelic series) | 12.4 upbm affinity estimate (log intensity, higher = more binding, comparable within an allelic series) | 12.9 upbm affinity estimate (log intensity, higher = more binding, comparable within an allelic series) | 12.3 upbm affinity estimate (log intensity, higher = more binding, comparable within an allelic series) | 11.7 upbm affinity estimate (log intensity, higher = more binding, comparable within an allelic series) | 13.4 upbm affinity estimate (log intensity, higher = more binding, comparable within an allelic series) | 12.9 upbm affinity estimate (log intensity, higher = more binding, comparable within an allelic series) | 10.5 upbm affinity estimate (log intensity, higher = more binding, comparable within an allelic series) | 12.8 upbm affinity estimate (log intensity, higher = more binding, comparable within an allelic series) | 12.2 upbm affinity estimate (log intensity, higher = more binding, comparable within an allelic series) | 12.8 upbm affinity estimate (log intensity, higher = more binding, comparable within an allelic series) |  |  | 
AAGCACTT | 12.7 upbm affinity estimate (log intensity, higher = more binding, comparable within an allelic series) | 12.6 upbm affinity estimate (log intensity, higher = more binding, comparable within an allelic series) | 12.9 upbm affinity estimate (log intensity, higher = more binding, comparable within an allelic series) | 12.4 upbm affinity estimate (log intensity, higher = more binding, comparable within an allelic series) | 11.8 upbm affinity estimate (log intensity, higher = more binding, comparable within an allelic series) | 13.5 upbm affinity estimate (log intensity, higher = more binding, comparable within an allelic series) | 13.1 upbm affinity estimate (log intensity, higher = more binding, comparable within an allelic series) | 11 upbm affinity estimate (log intensity, higher = more binding, comparable within an allelic series) | 12.5 upbm affinity estimate (log intensity, higher = more binding, comparable within an allelic series) | 12.5 upbm affinity estimate (log intensity, higher = more binding, comparable within an allelic series) | 12.6 upbm affinity estimate (log intensity, higher = more binding, comparable within an allelic series) |  |  | 
CACTTAAG | 13.2 upbm affinity estimate (log intensity, higher = more binding, comparable within an allelic series) | 12.7 upbm affinity estimate (log intensity, higher = more binding, comparable within an allelic series) | 13 upbm affinity estimate (log intensity, higher = more binding, comparable within an allelic series) | 12.5 upbm affinity estimate (log intensity, higher = more binding, comparable within an allelic series) | 12.2 upbm affinity estimate (log intensity, higher = more binding, comparable within an allelic series) | 14 upbm affinity estimate (log intensity, higher = more binding, comparable within an allelic series) | 13.2 upbm affinity estimate (log intensity, higher = more binding, comparable within an allelic series) | 11.5 upbm affinity estimate (log intensity, higher = more binding, comparable within an allelic series) | 13 upbm affinity estimate (log intensity, higher = more binding, comparable within an allelic series) | 13.1 upbm affinity estimate (log intensity, higher = more binding, comparable within an allelic series) | 13.1 upbm affinity estimate (log intensity, higher = more binding, comparable within an allelic series) |  |  | 
AAGTGGTA | 12.5 upbm affinity estimate (log intensity, higher = more binding, comparable within an allelic series) | 12.4 upbm affinity estimate (log intensity, higher = more binding, comparable within an allelic series) | 12.9 upbm affinity estimate (log intensity, higher = more binding, comparable within an allelic series) | 12.3 upbm affinity estimate (log intensity, higher = more binding, comparable within an allelic series) | 11.9 upbm affinity estimate (log intensity, higher = more binding, comparable within an allelic series) | 13.4 upbm affinity estimate (log intensity, higher = more binding, comparable within an allelic series) | 12.9 upbm affinity estimate (log intensity, higher = more binding, comparable within an allelic series) | 10.7 upbm affinity estimate (log intensity, higher = more binding, comparable within an allelic series) | 12.8 upbm affinity estimate (log intensity, higher = more binding, comparable within an allelic series) | 12.5 upbm affinity estimate (log intensity, higher = more binding, comparable within an allelic series) | 12.9 upbm affinity estimate (log intensity, higher = more binding, comparable within an allelic series) |  |  | 
CCACTCAA | 12.5 upbm affinity estimate (log intensity, higher = more binding, comparable within an allelic series) | 12.6 upbm affinity estimate (log intensity, higher = more binding, comparable within an allelic series) | 13.1 upbm affinity estimate (log intensity, higher = more binding, comparable within an allelic series) | 12.5 upbm affinity estimate (log intensity, higher = more binding, comparable within an allelic series) | 11.8 upbm affinity estimate (log intensity, higher = more binding, comparable within an allelic series) | 13.4 upbm affinity estimate (log intensity, higher = more binding, comparable within an allelic series) | 13.1 upbm affinity estimate (log intensity, higher = more binding, comparable within an allelic series) | 10.7 upbm affinity estimate (log intensity, higher = more binding, comparable within an allelic series) | 12.6 upbm affinity estimate (log intensity, higher = more binding, comparable within an allelic series) | 12.3 upbm affinity estimate (log intensity, higher = more binding, comparable within an allelic series) | 12.7 upbm affinity estimate (log intensity, higher = more binding, comparable within an allelic series) |  |  | 
AAGTACTT | 13.2 upbm affinity estimate (log intensity, higher = more binding, comparable within an allelic series) | 12.9 upbm affinity estimate (log intensity, higher = more binding, comparable within an allelic series) | 13.3 upbm affinity estimate (log intensity, higher = more binding, comparable within an allelic series) | 12.7 upbm affinity estimate (log intensity, higher = more binding, comparable within an allelic series) | 12.1 upbm affinity estimate (log intensity, higher = more binding, comparable within an allelic series) | 13.8 upbm affinity estimate (log intensity, higher = more binding, comparable within an allelic series) | 13.3 upbm affinity estimate (log intensity, higher = more binding, comparable within an allelic series) | 11.5 upbm affinity estimate (log intensity, higher = more binding, comparable within an allelic series) | 12.6 upbm affinity estimate (log intensity, higher = more binding, comparable within an allelic series) | 13 upbm affinity estimate (log intensity, higher = more binding, comparable within an allelic series) | 12.7 upbm affinity estimate (log intensity, higher = more binding, comparable within an allelic series) |  |  | 
CACTTAAA | 13.1 upbm affinity estimate (log intensity, higher = more binding, comparable within an allelic series) | 12.7 upbm affinity estimate (log intensity, higher = more binding, comparable within an allelic series) | 13.1 upbm affinity estimate (log intensity, higher = more binding, comparable within an allelic series) | 12.6 upbm affinity estimate (log intensity, higher = more binding, comparable within an allelic series) | 12 upbm affinity estimate (log intensity, higher = more binding, comparable within an allelic series) | 13.8 upbm affinity estimate (log intensity, higher = more binding, comparable within an allelic series) | 13.2 upbm affinity estimate (log intensity, higher = more binding, comparable within an allelic series) | 11.4 upbm affinity estimate (log intensity, higher = more binding, comparable within an allelic series) | 12.7 upbm affinity estimate (log intensity, higher = more binding, comparable within an allelic series) | 13 upbm affinity estimate (log intensity, higher = more binding, comparable within an allelic series) | 12.8 upbm affinity estimate (log intensity, higher = more binding, comparable within an allelic series) |  |  | 
ACTTAAGT | 12.8 upbm affinity estimate (log intensity, higher = more binding, comparable within an allelic series) | 12.5 upbm affinity estimate (log intensity, higher = more binding, comparable within an allelic series) | 12.9 upbm affinity estimate (log intensity, higher = more binding, comparable within an allelic series) | 12.4 upbm affinity estimate (log intensity, higher = more binding, comparable within an allelic series) | 11.8 upbm affinity estimate (log intensity, higher = more binding, comparable within an allelic series) | 13.7 upbm affinity estimate (log intensity, higher = more binding, comparable within an allelic series) | 13 upbm affinity estimate (log intensity, higher = more binding, comparable within an allelic series) | 11.2 upbm affinity estimate (log intensity, higher = more binding, comparable within an allelic series) | 12.6 upbm affinity estimate (log intensity, higher = more binding, comparable within an allelic series) | 12.9 upbm affinity estimate (log intensity, higher = more binding, comparable within an allelic series) | 12.7 upbm affinity estimate (log intensity, higher = more binding, comparable within an allelic series) |  |  | 
CACGGGCC | 8.73 upbm affinity estimate (log intensity, higher = more binding, comparable within an allelic series) |  |  |  |  |  |  |  |  | 8.71 upbm affinity estimate (log intensity, higher = more binding, comparable within an allelic series) |  | 7.96 upbm affinity estimate (log intensity, higher = more binding, comparable within an allelic series) | 8.01 upbm affinity estimate (log intensity, higher = more binding, comparable within an allelic series) | 7.92 upbm affinity estimate (log intensity, higher = more binding, comparable within an allelic series)
CGTGCGGC | 8.72 upbm affinity estimate (log intensity, higher = more binding, comparable within an allelic series) | 9.48 upbm affinity estimate (log intensity, higher = more binding, comparable within an allelic series) | 9.35 upbm affinity estimate (log intensity, higher = more binding, comparable within an allelic series) | 9.44 upbm affinity estimate (log intensity, higher = more binding, comparable within an allelic series) |  |  | 9.47 upbm affinity estimate (log intensity, higher = more binding, comparable within an allelic series) |  |  | 8.8 upbm affinity estimate (log intensity, higher = more binding, comparable within an allelic series) |  |  |  | 
CCACTCGA | 12.5 upbm affinity estimate (log intensity, higher = more binding, comparable within an allelic series) | 12.6 upbm affinity estimate (log intensity, higher = more binding, comparable within an allelic series) | 13.1 upbm affinity estimate (log intensity, higher = more binding, comparable within an allelic series) | 12.4 upbm affinity estimate (log intensity, higher = more binding, comparable within an allelic series) | 11.6 upbm affinity estimate (log intensity, higher = more binding, comparable within an allelic series) |  | 13.1 upbm affinity estimate (log intensity, higher = more binding, comparable within an allelic series) |  |  | 12.2 upbm affinity estimate (log intensity, higher = more binding, comparable within an allelic series) |  |  |  | 
TCAAGTGA | 12.5 upbm affinity estimate (log intensity, higher = more binding, comparable within an allelic series) | 12.5 upbm affinity estimate (log intensity, higher = more binding, comparable within an allelic series) | 13 upbm affinity estimate (log intensity, higher = more binding, comparable within an allelic series) | 12.4 upbm affinity estimate (log intensity, higher = more binding, comparable within an allelic series) | 11.7 upbm affinity estimate (log intensity, higher = more binding, comparable within an allelic series) | 13.5 upbm affinity estimate (log intensity, higher = more binding, comparable within an allelic series) | 13.1 upbm affinity estimate (log intensity, higher = more binding, comparable within an allelic series) | 10.5 upbm affinity estimate (log intensity, higher = more binding, comparable within an allelic series) |  | 12.4 upbm affinity estimate (log intensity, higher = more binding, comparable within an allelic series) |  |  |  | 
CCGACCTC | 8.77 upbm affinity estimate (log intensity, higher = more binding, comparable within an allelic series) |  |  |  |  |  |  |  |  | 8.83 upbm affinity estimate (log intensity, higher = more binding, comparable within an allelic series) |  | 7.98 upbm affinity estimate (log intensity, higher = more binding, comparable within an allelic series) | 7.99 upbm affinity estimate (log intensity, higher = more binding, comparable within an allelic series) | 8.1 upbm affinity estimate (log intensity, higher = more binding, comparable within an allelic series)
